12 compounds from PubChem BioAssay AID488984 (The Scripps Research Institute Molecular Screening Center, 2010) can be followed below.

A number with no mark means an inactive call. Rule as the data show it: active = inhibition above about 55%; inactive = the rest.

The test system of this test is SARS coronavirus 3C-like protease (3CLpro, nsp5). The test can be described thus: blockers of SARS 3CLpro activity – biochemical, fluorescence, set 2, late-stage follow-up (AID 488984). The conditions noted are these: recombinant 3CLpro, fluorogenic peptide cleavage; at 100 µM; stronger effect = higher value.
Regarding `CC(C)c1ccc(N(C(=O)c2n[nH]c3ccccc23)C(C(=O)NC(C)(C)C)c2cccnc2)cc1` (configuration not stated), the inhibition (commonly the relative decrease from the control value, in per cent) is 13.2%.

For `Cc1nc2ccccc2n1CC(=O)N(c1ccc(NC(=O)C(C)C)cc1)C(C(=O)NC(C)(C)C)c1ccsc1` (configuration not stated), the inhibition is 0.26%. In the case of `CC(C)(C)NC(=O)C(c1ccsc1)N(C(=O)c1ccc(C(F)(F)F)nc1)c1ccc(OCF)cc1` (configuration not stated), the inhibition is 21.3%. `CC(C)c1ccc(N(C(=O)c2cccc3c2CCCC3)C(C(=O)NC(C)(C)C)c2cccnc2)cc1` (configuration not stated): the inhibition is -5.03%. Consider `CC(C)(C)NC(=O)C(c1ccsc1)N(C(=O)c1ccco1)c1ccc(OC(F)F)cc1` (configuration not stated), for which the inhibition was 25.9%. To `CC(C)(C)NC(=O)C(c1ccsc1)N(C(=O)Cc1cccc2ccccc12)C1CC1` (configuration not stated) belongs 16.5%; to `CC(C)c1ccc(N(C(=O)c2cccc3c2CCCC3)C(C(=O)NC(C)(C)C)c2ccsc2)cc1` (configuration not stated), 7.39%. Consider `CC(C)(C)NC(=O)C(c1cccnc1)N(C(=O)Cc1cccnc1)c1ccc(OCF)cc1` (configuration not stated), for which the inhibition is 18.7%. For the compound `CC(C)c1ccc(N(C(=O)c2n[nH]c3ccccc23)C(C(=O)NC(C)(C)C)c2ccsc2)cc1` (configuration not stated), the inhibition is 7.3%.

In the case of `CC(C)(C)NC(=O)C(c1ccsc1)N(C(=O)Cc1cccc2ccccc12)c1ccc(OCF)cc1` (configuration not stated), the inhibition is 18.2%. To `CC(C)(C)NC(=O)C(c1ccsc1)N(C(=O)Cc1c[nH]c2ccccc12)c1ccc(F)cc1` (configuration not stated) belongs 17.7%; to `CC(C)(C)NC(=O)C(c1cccnc1)N(C(=O)Cc1cccnc1)c1ccc(F)cc1` (configuration not stated), 5.7%.
